Test results reported in PubChem BioAssay (NCATS).
Results filed as inconclusive are left out. Active and inactive are the calls of the source. Calls follow the shape of the dose curve; as a rule, active = well fitted inhibition curve with a large enough effect; inconclusive = small, poorly fitted or top-dose-only effect; inactive = flat fitted curve, though single readings scatter.

Key:
CRL-7250 = normal cell line; test: Cytotoxic Profiling of Annotated Libraries Using Quantitative High-Throughput Screening (AID 1296008); details: Five cell lines viability, CellTiter-Glo ATP luminescence, 48-72 h; max response: active compounds read low; as to max response: % is scaled to controls: 0 for no effect and ±100 for the full control effect
Procedure, shortened: (§1)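 Cytotoxicity was measured as CellTiter-Glo ATP luminescence, read after 10 min at room temperature. Compound treatment of the cells lasted 48 or 72 hr at 37 degrees Celsius in a qHTS format.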

HEK293 = test: as above; details: Five cell lines viability, CellTiter-Glo ATP luminescence, 48-72 h; max response: active compounds read low
Procedure, shortened: as §1

HaCat [1] = test: as above; details: Five cell lines viability, CellTiter-Glo ATP luminescence, 48-72 h; max response: active compounds read low
Procedure, shortened: as §1

KB-3-1 = test: as above; details: Five cell lines viability, CellTiter-Glo ATP luminescence, 48-72 h; max response: active compounds read low
Procedure, shortened: as §1

NIH3T3 = test: as above; details: Five cell lines viability, CellTiter-Glo ATP luminescence, 48-72 h; max response: active compounds read low
Procedure, shortened: as §1

HACAT [2] = test: qHTS assay to identify novel small-molecules to repurpose for Merkel cell carcinoma treatment (AID 1296009); details: MCC and control cell lines, CellTiter-Glo viability, 72 h; at 44.8 µM (top of the series) unless noted
Procedure, shortened: (§2)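 After compound transfer in DMSO, plates were kept 72 hr at 37 degree celsius. Luminescent ATP signal from CellTiter-Glo served as viability measure, normalized against DMSO and no-cell controls.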

HEK293T = test: as above; details: MCC and control cell lines, CellTiter-Glo viability, 72 h; series mostly up to 44.8 µM
Procedure, shortened: as §2
Also: nearly all actives have a fitted effect of over 60% in size.

Cc1cc(O)c(C(C)C)cc1O[C@@H]1O[C@H](CO)[C@@H](O)[C@H](O)[C@H]1O
inactive: max response (CRL-7250) -11.2% | outcome (HEK293) | outcome (HaCat [1]) | outcome (KB-3-1) | max response (NIH3T3) 1.36% | outcome (HACAT [2]) | Potency (HEK293T)

Clc1ccc(CN[C@H]2CCN(c3ncc(Br)cn3)C2)c(Cl)c1
inactive: max response (CRL-7250) -7.31% | outcome (HEK293) | outcome (HaCat [1]) | max response (KB-3-1) -14.8% | max response (NIH3T3) 4.57% | outcome (HACAT [2]) | Potency (HEK293T)

COc1ccc2c(c1)OC[C@]1(O)c3cc4c(cc3O[C@H]21)OCO4
inactive: max response (CRL-7250) -0.876% | outcome (HEK293) | outcome (HaCat [1]) | outcome (KB-3-1) | outcome (NIH3T3) | outcome (HACAT [2]) | Potency (HEK293T)

C=CC1(C)C=C2C(O)CC3C(C)(C(=O)O)CCCC3(C)C2CC1 (stereo not given)
inactive: outcome (CRL-7250) | outcome (HEK293) | outcome (HaCat [1]) | max response (KB-3-1) 7.58% | max response (NIH3T3) -5.1% | outcome (HACAT [2]) | Potency (HEK293T)

C/C=C/C=C/C=C/C(=O)O[C@@H]1[C@@H](OC)C2=C(C(=O)N(C(C)C(=O)O)C2)[C@@]2(C)CCCC(C)(C)[C@H]12 (stereo not given in full)
inactive: max response (CRL-7250) -1.32% | outcome (HEK293) | outcome (HaCat [1]) | max response (KB-3-1) 5.59% | max response (NIH3T3) 0.76% | outcome (HACAT [2]) inactive [at 17.4 µM] | Potency (HEK293T)

C=C1CC[C@H]2[C@@H](/C=C(\C)C(=O)[C@@]3(OC(C)=O)C[C@H](C)[C@H](OC(C)=O)[C@@H]3[C@H]1OC(C)=O)C2(C)C
inactive: outcome (CRL-7250) | outcome (HEK293) | outcome (HaCat [1]) | outcome (KB-3-1) | outcome (NIH3T3) | outcome (HACAT [2]) inactive [at 17.4 µM] | Potency (HEK293T)

CC(=O)O[C@H]1[C@H](C)[C@@H](O)[C@H]2[C@@H]1C=C(C(=O)O)[C@H]1C[C@@H]3[C@H]([C@H]21)[C@H]1C(=O)O[C@@H]2CC[C@@]3(C)O[C@]1(O)[C@@H]2C
inactive: max response (CRL-7250) -0.589% | outcome (HEK293) | outcome (HaCat [1]) | max response (KB-3-1) 7.8% | outcome (NIH3T3) | outcome (HACAT [2]) inactive [at 17.4 µM] | Potency (HEK293T)

CC1CCC2(C)C(CC(O)C(O)C23CO3)C1(C)CCC1=CC(=O)OC1O (stereo not given)
inactive: max response (CRL-7250) -22% | outcome (HEK293) | outcome (HaCat [1]) inactive; activator | max response (KB-3-1) 4.04% | max response (NIH3T3) 3.09% | outcome (HACAT [2]) inactive; activator | Potency (HEK293T)

CC(C)=CCc1ccc(Oc2c(O)cc(C)cc2CO)c(C(=O)O)c1O
inactive: max response (CRL-7250) -1.26% | outcome (HEK293) | outcome (HaCat [1]) | outcome (KB-3-1) | outcome (NIH3T3) | outcome (HACAT [2]) | Potency (HEK293T)

COc1cc(C/C(=C/NC(C)=O)N(CC(=O)Cc2ccccc2)C(C)=O)cc2c1OCO2
inactive: max response (CRL-7250) -6.34% | outcome (HEK293) | outcome (HaCat [1]) | max response (KB-3-1) 7.98% | max response (NIH3T3) 2.9% | outcome (HACAT [2]) inactive [at 17.4 µM] | Potency (HEK293T)

COc1cccc(-c2ccc([C@@H](Oc3cc(-c4ccc(C[C@H](N)C(=O)O)cc4)nc(N)n3)C(F)(F)F)cc2)c1
inactive: outcome (CRL-7250) | outcome (HEK293) | outcome (HaCat [1]) | outcome (KB-3-1) | outcome (NIH3T3) | outcome (HACAT [2]) | Potency (HEK293T)

C=C(C)C(=O)O[C@H]1C[C@@](C)(OC(C)=O)[C@@]2(O)CC[C@@](C)(O)[C@H](OC(C)=O)[C@@]23OC(=O)C(COC)=C13
inactive: max response (CRL-7250) 3.52% | outcome (HEK293) | outcome (HaCat [1]) | max response (KB-3-1) 6.06% | outcome (NIH3T3) | outcome (HACAT [2]) inactive [at 17.4 µM] | Potency (HEK293T)

COC(=O)c1ccc(O[C@@H]2O[C@H](CO)[C@@H](O)[C@H](O)[C@H]2O)c(OC)c1
inactive: max response (CRL-7250) -0.304% | outcome (HEK293) | outcome (HaCat [1]) | max response (KB-3-1) 4.82% | outcome (NIH3T3) | outcome (HACAT [2]) | Potency (HEK293T)

Cc1nnc(C(C)C)n1C1CC2CCC(C1)N2CC[C@H](NC(=O)C1CCC(F)(F)CC1)c1ccccc1 (stereo not given in full)
inactive: outcome (CRL-7250) | outcome (HEK293) | outcome (HaCat [1]) | max response (KB-3-1) -4.91% | outcome (NIH3T3) | outcome (HACAT [2]) | Potency (HEK293T)

CC1=C2C(=O)C=C(CO)[C@@H]2[C@H]2OC(=O)[C@H](C)[C@@H]2[C@@H](O)C1
inactive: outcome (CRL-7250) | outcome (HEK293) | outcome (HaCat [1]) | max response (KB-3-1) 1.39% | max response (NIH3T3) -3.32% | outcome (HACAT [2]) | Potency (HEK293T)

CCCCS(=O)(=O)Nc1ncnc(OCCOc2ncc(Br)cn2)c1-c1ccc(Br)cc1
inactive: max response (CRL-7250) -8.77% | outcome (HEK293) | outcome (HaCat [1]) | outcome (KB-3-1) | max response (NIH3T3) 1.6% | outcome (HACAT [2]) | Potency (HEK293T)

C=C1[C@H]2[C@H](O[C@@H]3O[C@H](COC(=O)/C=C/c4cc(OC)c(O)c(OC)c4)[C@@H](O)[C@H](O)[C@H]3O)OC=C(C(=O)O)[C@H]2C[C@@H]1O
inactive: outcome (CRL-7250) | outcome (HEK293) | outcome (HaCat [1]) | outcome (KB-3-1) | max response (NIH3T3) 4.54% | outcome (HACAT [2]) inactive [at 17.4 µM] | Potency (HEK293T)

O=c1ccn([C@@H]2O[C@H](CO)[C@@H](O)[C@H]2O)c(=O)[nH]1
inactive: max response (CRL-7250) -8.67% | outcome (HEK293) | max response (HaCat [1]) 3.94% | max response (KB-3-1) 0.253% | outcome (NIH3T3) | Potency (HEK293T)
